Activity calls are given as the source filed them. Rule for the calls: active = hit-call score of the fitted dose curve at least 0.9, where 1 is the maximum; inactive = score below 0.9.
Tests used:
[1] = target: CCAAT/enhancer-binding protein beta (Homo sapiens) (UniProt P17676); assay: ATG_C_EBP_CIS: Attagene CIS-FACTORIAL HepG2 Assay for human CCAAT/Enhancer Binding Protein (C/EBP) beta (AID 2282927); conditions: HepG2 Attagene cis-factorial transcription factor reporter; actives raise or lower the signal
Summary of the method: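 Endogenous C/EBPb-driven reporter transcripts measured in transfected human HepG2 cells at 24 h via RT-PCR and capillary electrophoresis of labelled fragments. Activity fitted in both directions relative to DMSO baseline.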

[2] = ATG_CMV_CIS: Attagene CIS-FACTORIAL HepG2 Assay for human CMV (Internal Marker) (AID 2282928); conditions: HepG2 CMV promoter reporter, transcription factor profiling; actives raise or lower the signal;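 note: endpoint acts as a background internal control marker rather than a target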
Summary of the method: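 Cell system: HepG2, transiently transfected multiple reporter units under cis promoters. Exposure: 24 h. Detection: RT-PCR, FAM labeling, HpaI digestion, capillary electrophoresis. Analysis: bidirectional, DMSO baseline.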

[3] = ATG_DR4_LXR_CIS: Attagene CIS-FACTORIAL HepG2 Assay for human Liver X Receptor (LXR), DR4 submotif (AID 2282929); conditions: HepG2 Attagene DR4 cis-reporter, mRNA transcription; actives raise or lower the signal
Summary of the method: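 Endogenous factor activity at a DR4 cis-element is read as reporter mRNA in transiently transfected HepG2 cells. Exposure lasts 24 h; transcripts are amplified, fluorescently labelled and sized by capillary electrophoresis, with DMSO as baseline.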

[4] = target: Aryl hydrocarbon receptor (Homo sapiens) (UniProt P35869); assay: ATG_Ahr_CIS: Attagene CIS-FACTORIAL HepG2 Assay for human Aryl Hydrocarbon Receptor (Ahr) (AID 2282930); conditions: HepG2 AhR cis-factorial reporter transcription; actives raise or lower the signal
Summary of the method: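 Reporter mRNA levels, quantified by RT-PCR and fluorescent capillary electrophoresis, reflect endogenous AhR transcriptional activity in HepG2 cells carrying transfected cis-promoter reporter constructs. Readout at 24 h post-dose; gain or loss fitted against DMSO baseline.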

[5] = ATG_AP_1_CIS: Attagene CIS-FACTORIAL HepG2 Assay for human Activator Protein 1 (AP-1) (AID 2282931); conditions: HepG2 Attagene cis-factorial AP-1 reporter mRNA; actives raise or lower the signal
Summary of the method: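 Fluorescence of labelled PCR fragments separated by capillary electrophoresis gives reporter mRNA levels. HepG2 with transfected cis-regulated reporter units, 24 h exposure; DMSO serves as baseline for bidirectional curve fits.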

[6] = ATG_AP_2_CIS: Attagene CIS-FACTORIAL HepG2 Assay for human Activator Protein 2 (AP-2) (AID 2282932); conditions: HepG2 AP-2 cis-reporter, Attagene transcription factor profiling; actives raise or lower the signal
Summary of the method: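 HepG2, transient MRTU transfection, cis-regulated reporters; 24 h compound exposure; RNA isolated, RT-PCR, 6-FAM labelling, HpaI digest, CE fluorescence. DMSO = negative control/baseline, bidirectional fit.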

[7] = ATG_BRE_CIS: Attagene CIS-FACTORIAL HepG2 Assay for human Bone Morphogenetic Protein (BMP) Response Element (BRE) (AID 2282933); conditions: HepG2 BMP response element reporter, Attagene transcription factor profiling; actives raise or lower the signal
Summary of the method: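 Endogenous transcription factor activity read in transiently transfected HepG2 cells after 24 h chemical exposure. Bidirectional curve fitting against DMSO; readout is reporter transcript level by RT-PCR with capillary electrophoresis of labelled products.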

[8] = target: Transcription factor E2F1 (Homo sapiens) (UniProt Q01094); assay: ATG_E2F_CIS: Attagene CIS-FACTORIAL HepG2 Assay for human E2F Transcription Factor 1 (AID 2282935); conditions: HepG2 Attagene cis-reporter, E2F reporter RNA transcripts; actives raise or lower the signal
Summary of the method: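 Cis-element reporter mRNA induction in transiently transfected HepG2, 24 h exposure. Activity fitted in both directions relative to DMSO negative control.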

[9] = ATG_E_Box_CIS: Attagene CIS-FACTORIAL HepG2 Assay for human Enhancer Box (E-box) (AID 2282936); conditions: HepG2 E-box cis-reporter transcription, actives raise or lower the signal
Summary of the method: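 Cells: HepG2 (human liver), transient MRTU transfection. Exposure 24 h. RNA → oligo(dT) RT → PCR → 6-FAM label → HpaI → CE. Activity fitted both directions relative to DMSO.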

[10] = ATG_M_61_CIS: Attagene CIS-FACTORIAL HepG2 Assay for M61 Transcription Factor (Internal Marker) (AID 2282937); conditions: HepG2 Attagene CIS-FACTORIAL M61 internal marker reporter; actives raise or lower the signal
Summary of the method: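 This endpoint serves as an internal background control within a multiplexed HepG2 cis-reporter panel. Cells are exposed for 24 h; reporter mRNA is amplified, fluorescently labelled and sized by capillary electrophoresis, with DMSO as negative control.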

[11] = ATG_EGR_CIS: Attagene CIS-FACTORIAL HepG2 Assay for human Early Growth Response 1 (EGR1) (AID 2282938); conditions: HepG2 Attagene CIS-FACTORIAL EGR reporter mRNA; actives raise or lower the signal
Summary of the method: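 HepG2, transient MRTU transfection (cis promoters), 24 h compound. RNA → RT (oligo-dT) → PCR → 6-FAM labelling → HpaI cut → CE fluorescence. Bidirectional fit, DMSO baseline.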

[12] = ATG_M_19_CIS: Attagene CIS-FACTORIAL HepG2 Assay for M19 Transcription Factor (Internal Marker) (AID 2282939); conditions: HepG2 Attagene CIS-FACTORIAL M19 internal marker reporter; actives raise or lower the signal
Summary of the method: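 Internal marker readout, fitted in both directions against DMSO, from HepG2 cells carrying transfected cis-element reporter constructs; RT-PCR and capillary electrophoresis of reporter mRNA after 24 h exposure.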

[13] = ATG_ERE_CIS: Attagene CIS-FACTORIAL HepG2 Assay for Estrogen Response Element (ERE) (AID 2282940); conditions: HepG2 ERE cis-reporter, Attagene RNA transcript; actives raise or lower the signal
Summary of the method: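 After 24 h compound treatment, RNA from transfected HepG2 cells was reverse-transcribed, reporter cDNA PCR-amplified, FAM-labelled, HpaI-cut and resolved by capillary electrophoresis. ERE-driven cis reporter transcripts reflect endogenous factors; gain or loss scored against DMSO.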

[14] = target: Hepatocyte nuclear factor 3-beta (Homo sapiens) (UniProt Q9Y261); assay: ATG_FoxA2_CIS: Attagene CIS-FACTORIAL HepG2 Assay for human Forkhead box A2 (FOXA2) (AID 2282942); conditions: HepG2 cis-reporter transcription factor activity, 24 h; actives raise or lower the signal
Summary of the method: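 Cells: HepG2, transient multiplex reporter transfection. Exposure 24 h. Detection: reporter-specific RT-PCR, fluorescent labelling, restriction digest, capillary electrophoresis. Analysis: bidirectional curve fit, DMSO as negative control.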

[15] = ATG_FoxO_CIS: Attagene CIS-FACTORIAL HepG2 Assay for human Forkhead box O (FoxO) (AID 2282943); conditions: HepG2 Attagene cis-reporter, FoxO element, mRNA; actives raise or lower the signal
Summary of the method: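 Endogenous transcription factor activity read from multiplexed cis-promoter reporter transcripts in transiently transfected HepG2, 24 h after dosing. Reporter RNA measured via RT-PCR plus capillary electrophoresis of FAM-labeled products; gain or loss relative to DMSO.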

[16] = ATG_GATA_CIS: Attagene CIS-FACTORIAL HepG2 Assay for human GATA Binding Protein (AID 2282944); conditions: HepG2 GATA cis-element reporter, Attagene multiplex mRNA; actives raise or lower the signal
Summary of the method: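 Reporter transcripts from a GATA cis-regulated unit, among multiplexed reporters in transfected HepG2 cells, were measured by RT-PCR with capillary electrophoresis after 24 h dosing. Induction or loss scored relative to DMSO.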

[17] = ATG_GLI_CIS: Attagene CIS-FACTORIAL HepG2 Assay for human Zinc Finger Protein GLI1 (AID 2282945); conditions: HepG2, Attagene cis-factorial reporter mRNA, GLI element; actives raise or lower the signal
Summary of the method: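 Bidirectional curve fits relative to DMSO, using reporter mRNA levels from RT-PCR plus capillary electrophoresis. Cells were HepG2 transiently carrying cis-regulated reporter constructs, harvested 24 h after dosing.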

[18] = target: Retinoic acid receptor alpha (Homo sapiens) (UniProt P10276); assay: ATG_DR5_RAR_CIS: Attagene CIS-FACTORIAL HepG2 Assay for human Retinoic Acid Receptor Alpha (RARE), DR5 submotif (AID 2282934); conditions: HepG2 Attagene cis-factorial RARE DR5 reporter, mRNA; actives raise or lower the signal
Summary of the method: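 Reporter transcripts from a DR5-regulated unit, measured via RT-PCR plus capillary electrophoresis, reflect endogenous RAR activity in transiently transfected human HepG2 liver cells. Exposure lasted 24 h; gain or loss of signal scored against DMSO.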

[19] = ATG_Ets_CIS: Attagene CIS-FACTORIAL HepG2 Assay for human Erythroblast Transformation Specific (ETS) (AID 2282941); conditions: HepG2 ETS cis-reporter transcription, actives raise or lower the signal
Summary of the method: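 After transient cis-reporter transfection, HepG2 cells receive test chemical for 24 h. Reporter mRNA levels, measured by RT-PCR and capillary electrophoresis fluorescence, are analysed bidirectionally relative to the DMSO baseline.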

[20] = target: Bile acid receptor (Homo sapiens) (UniProt Q96RI1); assay: ATG_IR1_CIS: Attagene CIS-FACTORIAL HepG2 Assay for human Nuclear Receptor Subfamily 1 Group H Member 4 (NR1H4), IR1 submotif (AID 2282946); conditions: IR1 reporter transcription, actives raise or lower the signal
Summary of the method: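 Cells (human HepG2) carry transiently transfected cis-promoter reporter transcription units. Compounds are incubated 24 h, total RNA is reverse-transcribed and amplified, and labelled fragments are resolved by capillary electrophoresis. Curves use DMSO as baseline.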

Measured: AC50

Hepatocyte nuclear factor 3-beta (Homo sapiens), sequence (Q9Y261 whole entry, looked up): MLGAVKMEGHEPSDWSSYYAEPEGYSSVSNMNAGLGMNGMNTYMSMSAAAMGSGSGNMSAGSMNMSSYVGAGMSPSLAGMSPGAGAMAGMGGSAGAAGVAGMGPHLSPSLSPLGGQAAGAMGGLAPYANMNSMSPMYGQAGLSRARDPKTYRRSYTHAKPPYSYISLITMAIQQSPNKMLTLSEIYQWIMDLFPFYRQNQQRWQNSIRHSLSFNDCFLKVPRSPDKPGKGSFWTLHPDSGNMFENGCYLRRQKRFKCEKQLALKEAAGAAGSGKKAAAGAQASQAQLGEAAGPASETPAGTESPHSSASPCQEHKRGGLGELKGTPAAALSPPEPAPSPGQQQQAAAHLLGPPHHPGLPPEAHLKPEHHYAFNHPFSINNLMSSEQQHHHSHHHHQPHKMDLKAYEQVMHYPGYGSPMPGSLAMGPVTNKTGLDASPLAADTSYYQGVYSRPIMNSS
Bile acid receptor (Homo sapiens), sequence (Q96RI1 whole entry, looked up, the tested form may be a part): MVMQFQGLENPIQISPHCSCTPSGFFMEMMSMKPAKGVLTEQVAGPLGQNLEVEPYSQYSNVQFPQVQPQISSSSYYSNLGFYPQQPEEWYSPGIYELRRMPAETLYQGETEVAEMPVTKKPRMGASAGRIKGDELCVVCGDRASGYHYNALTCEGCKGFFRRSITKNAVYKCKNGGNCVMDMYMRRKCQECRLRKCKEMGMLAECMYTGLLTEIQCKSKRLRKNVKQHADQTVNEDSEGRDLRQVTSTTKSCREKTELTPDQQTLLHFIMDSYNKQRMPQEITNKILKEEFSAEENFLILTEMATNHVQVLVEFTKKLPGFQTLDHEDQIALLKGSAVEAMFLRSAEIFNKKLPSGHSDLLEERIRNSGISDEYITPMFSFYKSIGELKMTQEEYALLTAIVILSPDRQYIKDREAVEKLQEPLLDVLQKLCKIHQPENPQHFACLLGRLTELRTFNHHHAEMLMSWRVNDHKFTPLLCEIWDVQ
Aryl hydrocarbon receptor (Homo sapiens), sequence (P35869 whole entry, looked up): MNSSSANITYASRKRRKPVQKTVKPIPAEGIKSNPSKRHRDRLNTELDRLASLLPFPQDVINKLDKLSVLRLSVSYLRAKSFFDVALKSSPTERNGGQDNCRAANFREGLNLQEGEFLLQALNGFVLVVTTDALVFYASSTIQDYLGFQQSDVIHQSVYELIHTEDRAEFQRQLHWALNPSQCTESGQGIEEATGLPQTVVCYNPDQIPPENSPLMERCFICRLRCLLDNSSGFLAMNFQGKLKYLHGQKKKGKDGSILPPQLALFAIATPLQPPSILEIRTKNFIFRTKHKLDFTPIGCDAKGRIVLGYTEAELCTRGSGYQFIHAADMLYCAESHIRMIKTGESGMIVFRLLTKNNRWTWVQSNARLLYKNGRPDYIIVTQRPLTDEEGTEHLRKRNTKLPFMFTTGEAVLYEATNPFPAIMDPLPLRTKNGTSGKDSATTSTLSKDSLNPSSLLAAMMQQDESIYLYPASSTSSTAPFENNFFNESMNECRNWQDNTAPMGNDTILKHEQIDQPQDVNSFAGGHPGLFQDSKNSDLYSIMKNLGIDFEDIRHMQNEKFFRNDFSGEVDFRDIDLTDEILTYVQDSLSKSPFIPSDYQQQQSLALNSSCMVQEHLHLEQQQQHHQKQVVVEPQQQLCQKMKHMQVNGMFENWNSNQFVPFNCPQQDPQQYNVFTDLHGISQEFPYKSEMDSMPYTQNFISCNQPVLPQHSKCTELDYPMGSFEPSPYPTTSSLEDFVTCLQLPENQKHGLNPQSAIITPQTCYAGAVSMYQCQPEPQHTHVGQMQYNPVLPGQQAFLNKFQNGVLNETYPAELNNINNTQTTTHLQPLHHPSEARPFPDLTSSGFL
Transcription factor E2F1 (Homo sapiens), sequence (Q01094 whole entry, looked up): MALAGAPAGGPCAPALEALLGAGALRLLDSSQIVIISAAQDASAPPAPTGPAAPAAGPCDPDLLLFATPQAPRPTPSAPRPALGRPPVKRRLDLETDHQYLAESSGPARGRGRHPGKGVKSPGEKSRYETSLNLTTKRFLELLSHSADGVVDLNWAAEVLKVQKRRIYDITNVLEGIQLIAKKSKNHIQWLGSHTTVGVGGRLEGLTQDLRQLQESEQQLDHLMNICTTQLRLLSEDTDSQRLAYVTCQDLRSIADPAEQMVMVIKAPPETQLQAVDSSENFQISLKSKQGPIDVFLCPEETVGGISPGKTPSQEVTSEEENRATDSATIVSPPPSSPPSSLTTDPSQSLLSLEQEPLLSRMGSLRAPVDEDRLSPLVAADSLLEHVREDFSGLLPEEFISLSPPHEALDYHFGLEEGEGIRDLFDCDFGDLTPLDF
Retinoic acid receptor alpha (Homo sapiens), sequence (P10276 whole entry, looked up): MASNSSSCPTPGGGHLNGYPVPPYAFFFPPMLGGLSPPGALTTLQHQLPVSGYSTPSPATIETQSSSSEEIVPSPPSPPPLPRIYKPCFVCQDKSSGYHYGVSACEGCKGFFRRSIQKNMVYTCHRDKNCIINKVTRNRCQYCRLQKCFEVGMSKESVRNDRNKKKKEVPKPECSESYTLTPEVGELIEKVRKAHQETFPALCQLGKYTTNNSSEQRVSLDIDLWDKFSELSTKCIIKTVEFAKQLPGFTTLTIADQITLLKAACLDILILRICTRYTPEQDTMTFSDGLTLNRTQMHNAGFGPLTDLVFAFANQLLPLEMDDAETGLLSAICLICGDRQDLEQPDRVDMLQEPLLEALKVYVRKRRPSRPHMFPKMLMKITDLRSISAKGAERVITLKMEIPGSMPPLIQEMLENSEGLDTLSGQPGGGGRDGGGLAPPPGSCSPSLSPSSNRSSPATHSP
CCAAT/enhancer-binding protein beta (Homo sapiens), sequence (P17676 whole entry, looked up, the tested form may be a part): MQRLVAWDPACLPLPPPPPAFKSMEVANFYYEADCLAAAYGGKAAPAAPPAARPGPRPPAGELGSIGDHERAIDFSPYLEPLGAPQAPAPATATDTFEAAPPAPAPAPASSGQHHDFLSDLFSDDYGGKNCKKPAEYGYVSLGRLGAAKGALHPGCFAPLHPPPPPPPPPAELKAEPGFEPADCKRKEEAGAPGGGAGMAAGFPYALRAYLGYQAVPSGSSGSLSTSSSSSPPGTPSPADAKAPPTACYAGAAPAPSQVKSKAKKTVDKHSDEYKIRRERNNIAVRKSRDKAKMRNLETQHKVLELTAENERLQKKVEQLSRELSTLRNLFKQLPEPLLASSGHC

NNC(=S)NN
inactive: [1] | [2] | [3] | [4] | [5] | [6] | [7] | [8] | [9] | [10] | [11] | [12] | [13] | [14] | [15] | [16] | [17]

O=C(O)C(F)(F)C(F)(F)C(F)(F)C(F)(F)C(F)(F)C(F)(F)F
inactive: [1] | [2] | [3] | [4] | [5] | [6] | [7] | [18] | [8] | [9] | [10] | [11] | [19] | [15] | [17] | [20]

COc1cc(OC)nc(NC(=O)NS(=O)(=O)c2ncccc2C(=O)N(C)C)n1
inactive: [1] | [2] | [3] | [4] | [5] | [6] | [7] | [8] | [9] | [10] | [11] | [12] | [13] | [19] | [14] | [15] | [16] | [17]

CNC
inactive: [1] | [2] | [3] | [4] | [5] | [6] | [7] | [8] | [9] | [10] | [11] | [12] | [13] | [19] | [15] | [16] | [17]

C(=NC1CCCCC1)=NC1CCCCC1
active: [3] 33.4 µM | [7] 2.69 µM | [9] 33.4 µM | [11] 3.17 µM
inactive: [1] | [2] | [4] | [5] | [6] | [8] | [10] | [12] | [13] | [19] | [14] | [15] | [16] | [17] | [20]

Cc1ccccc1C(=O)Nc1cccc(OC(C)C)c1
inactive: [1] | [4] | [5] | [6] | [7] | [8] | [9] | [10] | [11] | [12] | [13] | [19] | [14] | [15] | [16] | [17]
active: [2] 61.9 µM | [3] 158 µM

CC(C)(c1ccc(OCC2CO2)cc1)c1ccc(OCC2CO2)cc1 (stereo not given)
inactive: [4] | [6] | [7] | [8] | [10] | [12] | [13] | [19] | [14] | [15] | [16] | [17]
active: [1] 51.6 µM | [2] 49.2 µM | [3] 25.9 µM | [5] 53.9 µM | [9] 52.4 µM | [11] 33.4 µM

O=S(=O)(c1ccc(Cl)cc1)c1ccc(Cl)cc1
active: [2] 16.5 µM | [5] 35.8 µM
inactive: [1] | [3] | [4] | [6] | [7] | [8] | [9] | [10] | [11] | [12] | [13] | [19] | [15] | [16] | [17]
